# Source: the supplement of paper PMC4466140
# What was measured:
# Assay in all cases: SPOT peptide array binding signal intensity (averaged, normalized) (arbitrary units (background-subtracted, floor 0; scale differs between SH3 domains)); higher = stronger binding of the SH3 domain to the peptide
# [1] = target: CaNbp2
# Procedure, shortened: (§1)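 The binding signal is the normalized, background-subtracted spot intensity averaged over replicates; its arbitrary units differ between domains. It was obtained by incubating 10 μg/ml GST-fused SH3 domains from four yeast species overnight at 4°C in TBS-based blocking buffer on cellulose membranes with synthetic 15-mer peptides, cysteines replaced by serines, then detecting with anti-GST antibody, HRP anti-mouse secondary and luminol.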
# [2] = target: CaRvs167
# Procedure, shortened: as §1
# [3] = target: CaRvs167-3
# Procedure, shortened: as §1
# [4] = target: CaSho1
# Procedure, shortened: as §1
# [5] = target: CaSla1-D1-D2
# Procedure, shortened: as §1
# [6] = target: CaSla1-D3
# Procedure, shortened: as §1
# [7] = target: ScAbp1
# Procedure, shortened: as §1
# [8] = target: ScBbc1
# Procedure, shortened: as §1
# [9] = target: ScBem1-D1
# Procedure, shortened: as §1
# [10] = target: ScBzz1-D1
# Procedure, shortened: as §1
# [11] = target: ScBzz1-D2
# Procedure, shortened: as §1
# [12] = target: ScCyk3
# Procedure, shortened: as §1
# [13] = target: ScFus1
# Procedure, shortened: as §1
# [14] = target: ScHof1
# Procedure, shortened: as §1
# [15] = target: ScHse1
# Procedure, shortened: as §1
# [16] = target: ScLsb1
# Procedure, shortened: as §1
# [17] = target: ScLsb2
# Procedure, shortened: as §1
# [18] = target: ScLsb3
# Procedure, shortened: as §1
# [19] = target: ScLsb4
# Procedure, shortened: as §1
# [20] = target: ScMyo3
# Procedure, shortened: as §1
# [21] = target: ScMyo5
# Procedure, shortened: as §1
# [22] = target: ScNbp2
# Procedure, shortened: as §1
# [23] = target: ScPex13
# Procedure, shortened: as §1
# [24] = target: ScRvs167
# Procedure, shortened: as §1
# [25] = target: ScSho1
# Procedure, shortened: as §1
# [26] = target: ScSla1-D1-D2
# Procedure, shortened: as §1
# [27] = target: ScSla1-D3
# Procedure, shortened: as §1
# [28] = target: SpAbp1-D1
# Procedure, shortened: as §1
# [29] = target: SpBbc1
# Procedure, shortened: as §1
# [30] = target: SpBzz1-D1
# Procedure, shortened: as §1
# [31] = target: SpBzz1-D2
# Procedure, shortened: as §1
# [32] = target: SpCyk3
# Procedure, shortened: as §1
# [33] = target: SpHof1
# Procedure, shortened: as §1
# [34] = target: SpHof1-2
# Procedure, shortened: as §1
# [35] = target: SpHof1-3
# Procedure, shortened: as §1
# [36] = target: SpHse1
# Procedure, shortened: as §1
# [37] = target: SpLsb1
# Procedure, shortened: as §1
# [38] = target: SpLsb4
# Procedure, shortened: as §1
# [39] = target: SpMyo1
# Procedure, shortened: as §1
# [40] = target: SpNbp2
# Procedure, shortened: as §1
# [41] = target: SpPex13
# Procedure, shortened: as §1
# [42] = target: SpRvs167
# Procedure, shortened: as §1
# [43] = target: SpSla1-D1-D2
# Procedure, shortened: as §1
# [44] = target: SpSla1-D3
# Procedure, shortened: as §1
# [45] = target: AgAbp1
# Procedure, shortened: as §1
# [46] = target: AgBbc1
# Procedure, shortened: as §1
# [47] = target: AgBem1-D1
# Procedure, shortened: as §1
# [48] = target: AgBzz1-D1
# Procedure, shortened: as §1
# [49] = target: AgBzz1-D2
# Procedure, shortened: as §1
# [50] = target: AgCyk3
# Procedure, shortened: as §1
# [51] = target: AgFus1
# Procedure, shortened: as §1
# [52] = target: AgHof1
# Procedure, shortened: as §1
# [53] = target: AgHse1
# Procedure, shortened: as §1
# [54] = target: AgLsb1
# Procedure, shortened: as §1
# [55] = target: AgLsb4
# Procedure, shortened: as §1
# [56] = target: AgMyo5
# Procedure, shortened: as §1
# [57] = target: AgNbp2
# Procedure, shortened: as §1
# [58] = target: AgRvs167
# Procedure, shortened: as §1
# [59] = target: AgSho1
# Procedure, shortened: as §1
# [60] = target: AgSla1-D1-D2
# Procedure, shortened: as §1
# [61] = target: AgSla1-D3
# Procedure, shortened: as §1
# [62] = target: CaAbp1-D1
# Procedure, shortened: as §1
# [63] = target: CaAbp1-D2
# Procedure, shortened: as §1
# [64] = target: CaBbc1
# Procedure, shortened: as §1
# [65] = target: CaBem1-D1
# Procedure, shortened: as §1
# [66] = target: CaBzz1-D1
# Procedure, shortened: as §1
# [67] = target: CaBzz1-D2
# Procedure, shortened: as §1
# [68] = target: CaCyk3
# Procedure, shortened: as §1
# [69] = target: CaFus1
# Procedure, shortened: as §1
# [70] = target: CaHof1
# Procedure, shortened: as §1
# [71] = target: CaHse1
# Procedure, shortened: as §1
# [72] = target: CaLsb1
# Procedure, shortened: as §1
# [73] = target: CaLsb4
# Procedure, shortened: as §1
# [74] = target: CaMyo5
# Procedure, shortened: as §1
binder,measurement,setting,value
DDEDVPPQLPTRTKS,SPOT peptide array binding signal intensity,[1],≤ 0
same,SPOT peptide array binding signal intensity,[2],1080
same,SPOT peptide array binding signal intensity,[3],3.5
same,SPOT peptide array binding signal intensity,[4],≤ 0
same,SPOT peptide array binding signal intensity,[5],≤ 0
same,SPOT peptide array binding signal intensity,[6],≤ 0
same,SPOT peptide array binding signal intensity,[7],≤ 0
same,SPOT peptide array binding signal intensity,[8],0.5
same,SPOT peptide array binding signal intensity,[9],≤ 0
same,SPOT peptide array binding signal intensity,[10],6
same,SPOT peptide array binding signal intensity,[11],22
same,SPOT peptide array binding signal intensity,[12],1
same,SPOT peptide array binding signal intensity,[13],6
same,SPOT peptide array binding signal intensity,[14],16.5
same,SPOT peptide array binding signal intensity,[15],23.5
same,SPOT peptide array binding signal intensity,[16],576
same,SPOT peptide array binding signal intensity,[17],≤ 0
same,SPOT peptide array binding signal intensity,[18],9300
same,SPOT peptide array binding signal intensity,[19],3020
same,SPOT peptide array binding signal intensity,[20],≤ 0
same,SPOT peptide array binding signal intensity,[21],≤ 0
same,SPOT peptide array binding signal intensity,[22],≤ 0
same,SPOT peptide array binding signal intensity,[23],1570
same,SPOT peptide array binding signal intensity,[24],1980
same,SPOT peptide array binding signal intensity,[25],6
same,SPOT peptide array binding signal intensity,[26],1
same,SPOT peptide array binding signal intensity,[27],0.5
same,SPOT peptide array binding signal intensity,[28],≤ 0
same,SPOT peptide array binding signal intensity,[29],3.75
same,SPOT peptide array binding signal intensity,[30],0.5
same,SPOT peptide array binding signal intensity,[31],≤ 0
same,SPOT peptide array binding signal intensity,[32],≤ 0
same,SPOT peptide array binding signal intensity,[33],16.8
same,SPOT peptide array binding signal intensity,[34],7
same,SPOT peptide array binding signal intensity,[35],6
same,SPOT peptide array binding signal intensity,[36],7
same,SPOT peptide array binding signal intensity,[37],27.5
same,SPOT peptide array binding signal intensity,[38],7620
same,SPOT peptide array binding signal intensity,[39],≤ 0
same,SPOT peptide array binding signal intensity,[40],8
same,SPOT peptide array binding signal intensity,[41],≤ 0
same,SPOT peptide array binding signal intensity,[42],1800
same,SPOT peptide array binding signal intensity,[43],≤ 0
same,SPOT peptide array binding signal intensity,[44],3
VQPTAAPATPPRHIS,SPOT peptide array binding signal intensity,[45],≤ 0
same,SPOT peptide array binding signal intensity,[46],≤ 0
same,SPOT peptide array binding signal intensity,[47],≤ 0
same,SPOT peptide array binding signal intensity,[48],≤ 0
same,SPOT peptide array binding signal intensity,[49],≤ 0
same,SPOT peptide array binding signal intensity,[50],≤ 0
same,SPOT peptide array binding signal intensity,[51],≤ 0
same,SPOT peptide array binding signal intensity,[52],≤ 0
same,SPOT peptide array binding signal intensity,[53],5.5
same,SPOT peptide array binding signal intensity,[54],8
same,SPOT peptide array binding signal intensity,[55],964
same,SPOT peptide array binding signal intensity,[56],≤ 0
same,SPOT peptide array binding signal intensity,[57],≤ 0
same,SPOT peptide array binding signal intensity,[58],43.6
same,SPOT peptide array binding signal intensity,[59],≤ 0
same,SPOT peptide array binding signal intensity,[60],≤ 0
same,SPOT peptide array binding signal intensity,[61],≤ 0
same,SPOT peptide array binding signal intensity,[62],≤ 0
same,SPOT peptide array binding signal intensity,[63],≤ 0
same,SPOT peptide array binding signal intensity,[64],78.6
same,SPOT peptide array binding signal intensity,[65],5
same,SPOT peptide array binding signal intensity,[66],≤ 0
same,SPOT peptide array binding signal intensity,[67],≤ 0
same,SPOT peptide array binding signal intensity,[68],≤ 0
same,SPOT peptide array binding signal intensity,[69],≤ 0
same,SPOT peptide array binding signal intensity,[70],≤ 0
same,SPOT peptide array binding signal intensity,[71],5.25
same,SPOT peptide array binding signal intensity,[72],≤ 0
same,SPOT peptide array binding signal intensity,[73],2000
same,SPOT peptide array binding signal intensity,[74],≤ 0
same,SPOT peptide array binding signal intensity,[1],≤ 0
same,SPOT peptide array binding signal intensity,[2],462
same,SPOT peptide array binding signal intensity,[3],≤ 0
same,SPOT peptide array binding signal intensity,[4],≤ 0
same,SPOT peptide array binding signal intensity,[5],≤ 0
same,SPOT peptide array binding signal intensity,[6],≤ 0
same,SPOT peptide array binding signal intensity,[7],≤ 0
same,SPOT peptide array binding signal intensity,[8],1.75
same,SPOT peptide array binding signal intensity,[9],≤ 0
same,SPOT peptide array binding signal intensity,[10],≤ 0
same,SPOT peptide array binding signal intensity,[11],≤ 0
same,SPOT peptide array binding signal intensity,[12],≤ 0
same,SPOT peptide array binding signal intensity,[13],≤ 0
same,SPOT peptide array binding signal intensity,[14],0.5
same,SPOT peptide array binding signal intensity,[15],≤ 0
same,SPOT peptide array binding signal intensity,[16],14.5
same,SPOT peptide array binding signal intensity,[17],≤ 0
same,SPOT peptide array binding signal intensity,[18],6740
same,SPOT peptide array binding signal intensity,[19],1970
same,SPOT peptide array binding signal intensity,[20],≤ 0
same,SPOT peptide array binding signal intensity,[21],≤ 0
same,SPOT peptide array binding signal intensity,[22],≤ 0
same,SPOT peptide array binding signal intensity,[23],4
same,SPOT peptide array binding signal intensity,[24],1040
same,SPOT peptide array binding signal intensity,[25],4.75
same,SPOT peptide array binding signal intensity,[26],≤ 0
same,SPOT peptide array binding signal intensity,[27],≤ 0
same,SPOT peptide array binding signal intensity,[28],≤ 0
same,SPOT peptide array binding signal intensity,[29],≤ 0
same,SPOT peptide array binding signal intensity,[30],≤ 0
